# From the supplement of paper PMC10981050
# Where “and” joins values, the source holds several entries; their conditions need not be identical. Equal values may be shown once. Where a name gives a salt, the structure may show the parent alone.
# How the values were obtained:
# Experiment in all cases: cell viability relative to vehicle control; higher = less cytotoxic
# Settings in all cases: 10 µM
# K562 = tested on: K562
# Method in brief: (§1)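 Each screen used CRISPR-edited mutant and wild-type clones from four leukaemia lines. Compounds were acoustically dispensed at a single 10 µM dose, and CellTiter-Glo luminescence was read after 48 h with the supernatant first removed. Viability was analysed in Genedata Screener and given as percent of the on-plate vehicle control.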
# MARIMO = tested on: MARIMO
# Method in brief: as §1
# MOLM14 = tested on: MOLM14
# Method in brief: as §1
# OCI-AML2 = tested on: OCI-AML2
# Method in brief: as §1
Structure (SMILES),cell viability (K562; SRSF2 genotype: SRSF2 P95H/wt),cell viability (K562; SRSF2 genotype: SRSF2 wt/wt) [%],cell viability (MARIMO; SRSF2 genotype: SRSF2 P95H/wt) [%],cell viability (MARIMO; SRSF2 genotype: SRSF2 wt/wt) [%],cell viability (MOLM14; SRSF2 genotype: SRSF2 P95H/wt) [%],cell viability (MOLM14; SRSF2 genotype: SRSF2 wt/wt) [%],cell viability (OCI-AML2; SRSF2 genotype: P95H/wt) [%],cell viability (OCI-AML2; SRSF2 genotype: wt/wt) [%]
O=C1CCC[C@@H]2[C@H]3CCCN4CCC[C@H](CN12)[C@@H]34 [Sophoridine],104% and 100%,105,108,113,103,108,100,101
O=c1[nH]c2ccccc2o1 [2-Benzoxazolinone],100% and 89.3%,96.7,97.2,102,98.4,104,91.5,94.2
COc1cc([C@@H]2c3cc4c(cc3[C@H](O)[C@H]3COC(=O)[C@H]23)OCO4)cc(OC)c1O [4'-Demethylpodophyllotoxin],15.8% and 34.9%,35.7,8.03,7.56,0.85,0.99,1.45,3.83
COC1=C[C@@H]2[C@@H]3Cc4ccc(OC)c(O)c4[C@]2(CCN3C)CC1=O [Sinomenine hydrochloride],104% and 105%,97.9,102,101,98.5,101,103,109
COc1cc2c(cc1OC)C(Cc1ccc(O)c(Oc3cc4c(cc3OC)CCN(C)C4Cc3ccc(O)cc3)c1)N(C)CC2.[O-][Cl+3]([O-])([O-])O (stereo unspecified) [Liensinine diperchlorate],87% and 79.8%,77.4,64.6,76.3,61.7,77.2,63.7,63.7
CC(=O)OCC1=C(C(=O)O)N2C(=O)C(N)C2SC1 (stereo unspecified) [7-Aminocephalosporanic acid],107% and 103%,102,101,108,111,107,109,110
CN1[C@@H]2CC[C@H]1C[C@@H](OC(=O)[C@H](CO)c1ccccc1)C2 [Hyoscyamine (Daturine)],104% and 93.5%,91.9,104,107,99.2,102,95.4,113
COP(=O)(OC)SCn1c(=O)oc2cc(Cl)cnc21 [Azamethiphos],55.4% and 71.8%,78.9,48.4,58.3,93.3,107,110,106
CCC1=C[C@H]2CN3CCc4c([nH]c5ccccc45)[C@](C(=O)OC)(C2)[C@H]13 [Catharanthine],92.4% and 94%,95.2,81,86.6,87.8,95.5,92,96.2
CCCN1CCO[C@@H]2c3cc(O)ccc3OC[C@H]21,98% and 95.8%,92.6,97.5,97,104,101,96.5,93.2
O=C/C=C/c1ccccc1 [Cinnamaldehyde],97.5% and 92.8%,94.3,92,95.3,96.1,98.9,102,102
COc1ccc(C(CN(C)C)C2(O)CCCCC2)cc1 (stereo unspecified) [Venlafaxine HCl],99.9%,98.7,95.8,99.7,96.9,98.6,99.8,107
CCCCCc1cc(O)cc(O)c1 [Olivetol],102% and 99.9%,110,87.2,96.8,101,107,111,112
Cc1c([C@H](C)[C@@H]2NC[C@@H](C)C[C@H]2O)ccc2c1C[C@H]1[C@H]2CC=C2C[C@@H](O)CC[C@@]21C [Veratramine],73.9% and 73%,75,64.7,64.5,81.1,89.6,47.1,62.9
Cl[TeH]1(Cl)(Cl)OCCO1.N,86.8% and 76.3%,75,78,83.5,71.3,74.3,76.1,84.1
COc1cc2c3c(c1OC)-c1ccccc1C[C@H]3N(C)CC2 [Nuciferine],102% and 108%,102,102,108,102,104,96.3,106
CCc1c2c(nc3ccccc13)-c1cc3c(c(=O)n1C2)COC(=O)[C@]3(O)CC [7-Ethylcamptothecin],7.64% and 19.6%,10.4,5.75,3.52,0.48,0.48,0.36,0.82
CC(=O)O[C@@H]1[C@H]2[C@@H](OC(=O)Cc3ccccc3)[C@@H](C)C[C@]2(OC(C)=O)C(=O)/C(C)=C/[C@@H]2[C@H](CC[C@]13CO3)C2(C)C [Euphorbia factor L1],105% and 96.6%,100,89.8,102,102,104,95.9,105
CCN1C[C@]2(COC)CC[C@H](OC)[C@]34C1[C@H]([C@H](OC)[C@H]23)[C@@]1(OC(C)=O)C[C@H](OC)[C@@]2(O)C[C@@H]4[C@@H]1[C@H]2OC(=O)c1ccc(OC)cc1 [Crassicauline A],93.2% and 89.8%,87.5,84.4,93.3,91.8,90.6,87.7,100
COc1cc([C@@H]2c3cc4c(cc3[C@@H](O)[C@H]3COC(=O)[C@H]23)OCO4)cc(OC)c1O [4'-Demethylepipodophyllotoxin],36.4% and 51%,51.2,26.8,31.3,13.4,6.99,20.9,24.2
C[C@@H]1CCC=C2C(=O)C[C@H]3OOC(C)(C)[C@H]3[C@]21C [Nardosinone],85.3% and 82.5%,83.5,84.7,92.8,89.8,91.4,92.9,102

Structure (SMILES),cell viability (K562; SRSF2 genotype: SRSF2 P95H/wt),cell viability (K562; SRSF2 genotype: SRSF2 wt/wt) [%],cell viability (MARIMO; SRSF2 genotype: SRSF2 P95H/wt) [%],cell viability (MARIMO; SRSF2 genotype: SRSF2 wt/wt) [%],cell viability (MOLM14; SRSF2 genotype: SRSF2 P95H/wt) [%],cell viability (MOLM14; SRSF2 genotype: SRSF2 wt/wt) [%],cell viability (OCI-AML2; SRSF2 genotype: P95H/wt) [%],cell viability (OCI-AML2; SRSF2 genotype: wt/wt) [%]
NC(=O)CN1CC(c2ccccc2)CC1=O (stereo unspecified) [Phenylpiracetam],94.8% and 94.3%,97.6,102,96.9,99.8,98.1,101,103
O=C(O[C@H]1C[C@H]2CC[C@@H](C1)[N+]21CCCC1)C(O)(c1ccccc1)c1ccccc1 [Trospium chloride (Sanctura)],98.8% and 100%,95.7,101,102,99.4,102,102,102
O=Cc1ccccc1 [Benzoic aldehyde],98.9% and 98%,95,86.4,91.5,93,92.4,85.4,88.3
CCCC[N+]1(C)[C@@H]2CC(OC(=O)[C@H](CO)c3ccccc3)C[C@H]1[C@@H]1O[C@@H]12 (stereo partly specified) [Butylscopolamine bromide (Scopolamine butylb],108% and 95.5%,97.8,102,110,97.5,103,94.3,105
O=c1ccc2ccc3occc3c2o1 [Isopsoralen],105% and 98.7%,105,100,101,108,110,103,97
C[C@H]1CC[C@@H]2N(C1)C[C@H]1[C@@H]3C[C@H]4[C@@H](C[C@H](O)[C@H]5C[C@@H](O)CC[C@@]54C)[C@@H]3CC[C@@H]1[C@]2(C)O [Peimine],110% and 102%,95.8,97.3,104,104,98.6,99.6,106
CN1C2CCC1CC(O)C2 (stereo unspecified) [Tropine],105% and 98.9%,97.2,104,110,99.5,103,94.5,108
CC(C)(C)c1cc(C=C(C#N)C#N)cc(Br)c1O,84.3% and 86.2%,78,94.2,99.3,93.5,100,80.5,89.6
"CC12NC(Cc3ccccc31)c1ccccc12 (single isomer, unassigned; (+)) [(+)-MK 801 maleate]",92.8% and 93.5%,93.2,85.7,91.7,91,91.5,86.7,99.1
Cc1cccc([C@H](C)c2c[nH]cn2)c1C [Dexmedetomidine HCl (Precedex)],99.1% and 101%,91,102,100,102,104,107,110
Cc1c(Cl)c(OCC(=O)N2CCN(C)CC2)nc2sc(C(=O)NC3CC3)c(N)c12,80.2% and 60.3%,66,40.5,30.8,81.9,51,27.8,33.5
CCO[C@H]1O[C@@H]2O[C@@]3(C)CC[C@H]4[C@H](C)CC[C@@H]([C@H]1C)[C@@]24OO3 [Arteether],68.2% and 63.3%,69,62.3,64.4,69.8,45.7,55.5,52.5
CC[C@]12C=CCN3CC[C@]4(C(=C(C(=O)OC)C1)Nc1ccccc14)[C@@H]32 [Tabersonine],17.7% and 27%,30.1,19.1,18.7,11.3,4.06,7.01,14.7
CN(C)Cc1c[nH]c2ccccc12 [Gramine],101%,100,102,102,99.6,100,102,98.9
Cc1cc(C(C#N)c2ccc(Cl)cc2)c(Cl)cc1NC(=O)c1cc(I)cc(I)c1O (stereo unspecified) [Closantel],95% and 92.2%,92.3,102,108,99,100,92.4,110
CC(=O)OC(C)(C)/C=C/C(=O)[C@](C)(O)[C@H]1[C@H](O)C[C@@]2(C)[C@@H]3CC=C4[C@H](C[C@H](O)C(=O)C4(C)C)[C@]3(C)C(=O)C[C@]12C [Cucurbitacin B],19.7% and 26.4%,28.1,8.8,16.8,0.7,0.57,0.29,3.38
CC(C)(C)[C@]1(O)CC2OC(=O)CC23C(=O)OC2OC(=O)[C@H](O)C231 (stereo partly specified) [Bilobalide],108% and 105%,98,96.9,116,104,104,98.1,109
COc1ccc(C=O)cc1O [Isovanillin],105% and 103%,103,108,108,106,101,104,98.2
O=S(=O)(F)Cc1ccccc1 [PMSF (Phenylmethylsulfonyl Fluoride)],95.7% and 94.9%,97,100,99.5,99.3,102,102,96.1
COc1cc2c(cc1O)CC1NCCc3cc(OC)c(O)c-2c31 (stereo unspecified) [Norisoboldine],108% and 103%,105,93.1,90.2,99.3,103,103,99.1
O=c1[nH]c2ccccc2n1C1CCN(Cc2ccc(-c3[nH]c4cc5ncnc5cc4nc3-c3ccccc3)cc2)CC1,56.9% and 65.9%,61.7,66.5,76.2,53.6,43.6,48.8,47.9
